In the supplement of paper PMC6555819 one finds PBM binding z-score data, which are given here for seven sequences.

Holding throughout (assay): PBM binding z-score (relative to random genomic background probes); higher = stronger binding; sequences stand for … in GC…GCGATTGACAGCGTAGAATGAAGG
Assay [1] has as its system FXR:RXRa (NR concentration 270 nM, RXRa partner concentration 90 nM). Summed up:
(§1)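 Antibodies against each partner of ligand-free nuclear receptor dimers (one per run) detected binding on custom Agilent 4×180K protein-binding microarrays after 1 h incubation. The double-stranded probes had 34-nt variable regions carrying direct-repeat seeds, single-nucleotide variants, half-site ablations and random human genomic background sequences. Binding z-scores, from regression-normalized fluorescence, use the random background probes as reference.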

Assay [2] concerns LXRa:RXRa (NR concentration 270 nM, RXRa partner concentration 90 nM). Summed up: as §1
The test system of assay [3] is LXRa homodimer (NR concentration 270 nM). In a few lines:
as §1

The subject of assay [4] is LXRb:RXRa (NR concentration 270 nM, RXRa partner concentration 90 nM). In a few lines:
as §1

Assay [5] has as its system LXRb homodimer (NR concentration 270 nM). In a few lines:
as §1

The subject of assay [6] is PPARa:RXRa (NR concentration 270 nM, RXRa partner concentration 90 nM). Summed up: as §1
In assay [7] the test system is PPARg:RXRa (NR concentration 180 nM, RXRa partner concentration 90 nM). Summed up:
as §1

The subject of assay [8] is PPARg:RXRa 270nM:90nM, anti-RXR (NR concentration 270 nM, RXRa partner concentration 90 nM). In a few lines:
as §1

Assay [9] concerns PPARg:RXRa 30nM:10nM, anti-RXR (NR concentration 30 nM, RXRa partner concentration 10 nM). In a few lines: as §1
For assay [10], the system named is PPARg:RXRa 90nM:30nM, anti-RXR (NR concentration 90 nM, RXRa partner concentration 30 nM). In a few lines:
as §1

In assay [11] the test system is PPARg:RXRa DBDmut IVT, anti-RXR (DBD mutation: RXRa K156A/R161A, NR concentration 270 nM, RXRa partner concentration 90 nM). Summed up:
as §1

For assay [12], the system named is PPARg:RXRa IVT, anti-PPARg (NR concentration 270 nM, RXRa partner concentration 90 nM). Summed up:
as §1

Assay [13] concerns PPARg DBDmut:RXRa IVT, anti-PPARg (DBD mutation: PPARg1 K132A/R137A, NR concentration 270 nM, RXRa partner concentration 90 nM). In a few lines:
as §1

For assay [14], the system named is PPARg DBDmut IVT, anti-PPARg (DBD mutation: PPARg1 K132A/R137A, NR concentration 270 nM). In a few lines: as §1
In assay [15] the test system is PPARg homodimer (NR concentration 180 nM). In a few lines:
as §1

Assay [16] concerns PXR:RXRa (NR concentration 270 nM, RXRa partner concentration 90 nM). In a few lines:
as §1

In assay [17] the test system is PXR homodimer (NR concentration 270 nM). In a few lines:
as §1

The test system of assay [18] is RARa:RXR (NR concentration 270 nM, RXRa partner concentration 90 nM). Summed up:
as §1

The test system of assay [19] is RARa homodimer (NR concentration 270 nM). In a few lines: as §1
Assay [20] has as its system RARb:RXRa (NR concentration 270 nM, RXRa partner concentration 90 nM). In a few lines: as §1

Turning to TCATATAGGGAAAGGTGAAAGTCGAACGATATGA, the PBM binding z-score was 0.779 in [1]; 1.31 in assay [2]; -0.25 in [3]; 1.43 in [4]; -0.112 in [5]; 2.68 in assay [6]. The PBM binding z-score in assay [7] stood at 2.13; in [8], 3.56; in assay [9], 4.47; in assay [10] it was 3.88; in assay [11], 2.4; in assay [12], 2.31. Further, the PBM binding z-score is 0.712 in assay [13]; 0.709 in assay [14]; 0.702 in [15]; 0.972 in [16]; 0.00313 in [17]; 1.74 in assay [18]. Moreover, the figures for the PBM binding z-score in assay [19] and in assay [20] were 0.496 and 1.78, respectively.
For the sequence CCGACTGGGGCAGAAACGTTACCATACCATCCGG, the PBM binding z-score in assay [1] is -0.564; in assay [2], -0.949; in assay [3], -0.452; in assay [4], -0.779; in [5], -0.864; in [6] it was -1. For the same sequence, the PBM binding z-score was 0.724 in [7]; -0.373 in assay [8]; -0.314 in assay [9]; -0.369 in [10]; 1.22 in [11]; 0.558 in assay [12]. Also, the PBM binding z-score is -0.521 in [13]; -0.904 in assay [14]; -0.18 in [15]; -0.851 in assay [16]; -0.758 in assay [17]; -0.735 in assay [18]. For the same sequence, the figures for the PBM binding z-score in [19] and in assay [20] were 0.0145 and -0.053, respectively.
Consider CCGATTGGGGCATAAGGTTACCATAAGCCAGCCC, for which the PBM binding z-score is 0.433 in assay [1]; 2.07 in assay [2]; -0.331 in assay [3]; 0.749 in assay [4]; -0.968 in assay [5]; 1.96 in [6]. In addition, the PBM binding z-score in assay [7] stood at 1.92; in assay [8] it was 2.87; in assay [9] it was 0.812; in [10], 2.27; in [11], 1.21; in assay [12], 1.53. Also, the PBM binding z-score in assay [13] is -1.1; in assay [14] it was -1.31; in [15], 0.682; in assay [16], 0.17; in assay [17], -0.12; in [18], 1.42. The PBM binding z-score is -0.579 in assay [19] and 1.66 in assay [20].
For the sequence CGTCCAAGCTCAGAGAGGTCAGTGAATGCCGAGT, the PBM binding z-score in assay [1] is 1.33; in [2], 1.41; in [3] it was 0.781; in assay [4], 1.52; in [5] it was -0.498; in [6] it was 2.19. The PBM binding z-score was -0.188 in [7]; 0.558 in [8]; -0.581 in [9]; -0.0568 in assay [10]; 0.269 in assay [11]; 0.153 in assay [12]. In addition, the PBM binding z-score in assay [13] was -0.648; in [14], -1.03; in assay [15] it was 2.06; in assay [16], 2.96; in [17], 0.893; in assay [18], 2.85. Further, the PBM binding z-score is 0.843 in [19] and 2.82 in [20].
As to CAAACTAGGTCTAGAGGTCAAAGTCCGCTTCCCG, the PBM binding z-score was 4.99 in assay [1]; 5.78 in assay [2]; 5.83 in assay [3]; 4.86 in [4]; 1.55 in [5]; 5.14 in assay [6]. In addition, the PBM binding z-score came out at 5.12 in assay [7]; 5.9 in [8]; 4.3 in assay [9]; 5.99 in assay [10]; 3.11 in assay [11]; 4.41 in [12]. Further, the PBM binding z-score in [13] was 0.248; in assay [14], 0.06; in [15], 3.03; in [16] it was 5.4; in assay [17] it was 2.48; in assay [18] it was 5.69. In addition, the values for the PBM binding z-score in assay [19] and in assay [20] were 0.52 and 3.96, respectively.
For the sequence TCGAGTAGGTTAGTCCGGGCATTCAGCCAACATA, the PBM binding z-score in assay [1] is -0.219; in assay [2] it was 0.109; in assay [3], 0.0222; in assay [4], -0.106; in assay [5], -1.05; in assay [6] it was 0.14. For the same sequence, the PBM binding z-score in assay [7] is -0.395; in [8], 0.281; in [9] it was 0.992; in assay [10] it was 0.409; in assay [11], 1.83; in [12] it was 1.17. For the same sequence, the PBM binding z-score is -0.501 in assay [13]; -0.393 in [14]; -0.627 in [15]; -0.337 in [16]; -0.362 in assay [17]; -0.0826 in assay [18]. For the same sequence, the PBM binding z-score in assay [19] is -1.14; in [20], 0.232.
On to AGTAGTTGGTCAGCTGAGGTCACACACAATTCGG, for which the PBM binding z-score in [1] worked out at 4.48; in assay [2], 3.37; in assay [3], 2.92; in assay [4] it was 3.55; in assay [5], 0.79; in assay [6], 3.63. The PBM binding z-score is 1.63 in [7]; 2.33 in assay [8]; 0.674 in assay [9]; 1.56 in [10]; 1.18 in assay [11]; 2.65 in assay [12]. The PBM binding z-score in assay [13] came out at 0.554; in assay [14], 0.308; in assay [15] it was 3.34; in assay [16], 5.41; in [17], 2.54; in assay [18], 4.6. In addition, the PBM binding z-score was found to be 1.53 in assay [19] and 3.63 in assay [20].
